D1 antag = blocks dopamine activation of the human D1 receptor; P21728; HEK293 TREx D1 cells, calcium flux, dopamine EC80; hits give low values; activity change, negative = inhibition, % at 10 µM; 360,000 tested, 3.2% active; in the data active = activity change below about -30%
Target sequence (P21728 whole entry, looked up): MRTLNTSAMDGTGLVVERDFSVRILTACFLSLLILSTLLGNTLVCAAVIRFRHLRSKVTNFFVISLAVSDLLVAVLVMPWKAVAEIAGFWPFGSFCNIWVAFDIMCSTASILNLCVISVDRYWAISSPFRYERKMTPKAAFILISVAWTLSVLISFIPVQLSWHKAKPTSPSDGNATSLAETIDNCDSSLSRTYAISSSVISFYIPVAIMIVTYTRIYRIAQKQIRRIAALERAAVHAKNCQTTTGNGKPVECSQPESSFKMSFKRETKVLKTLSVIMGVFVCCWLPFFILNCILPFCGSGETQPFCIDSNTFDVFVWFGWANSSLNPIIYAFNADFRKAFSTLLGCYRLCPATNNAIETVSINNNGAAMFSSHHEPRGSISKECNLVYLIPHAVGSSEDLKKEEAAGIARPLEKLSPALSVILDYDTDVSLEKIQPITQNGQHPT
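Calcium flux readout: force-coupled, inducible Hek293 Trex D1 line, cells induced overnight at 30 C with tetracycline, dye-loaded 30–90 min at RT. Antagonism scored against EC80 dopamine challenge given 180 s after compound.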
DRD3 antagonist = D3 dopamine receptor (human) antagonism; max response, negative = inhibition, %; 360,000 tested, 2.5% active; AID 652054; D3R cells, DiscoveRx beta-arrestin luminescence, antagonist mode; hits give low values; in the data active = max response below about -50%; inconclusive = no clear call, values can overlap the other calls
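Cells expressing the human receptor were seeded at 1500 cells/well, incubated overnight at 37 degrees C in 5% CO2, then exposed to library compounds with dopamine controls for 90 minutes at 37 degrees C before luminescent detection.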
D1 potentiator = human D1 dopamine receptor positive modulation. P21728. HEK293 TREx D1 cells, calcium flux, dopamine EC20 potentiation. potentiation, % at 10 µM. 360,000 tested, 0.036% active; in the data active = potentiation above about 30%
D1 agonist = human D1 receptor agonism. P21728. HEK293 T-REx D1 cells, calcium flux, agonist mode. activation, % at 2 µM. 360,000 tested, 1% active. AID 504660; in the data active = activation above about 30%
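Agonism was scored from calcium flux recorded over 180 s (1 read/s) after pintool compound addition, following a 10-cycle baseline. Cells were inducible force-coupled HEK293 TREx D1, plated overnight at 30 C and loaded with no-wash calcium dye.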
DRD3 agonist = agonists of human D3 dopamine receptor; max activation, %; P35462; AID 652048; 410,000 tested, 0.58% active; D3R DiscoveRx beta-arrestin cells, luminescence, 90 min; in the data active = max activation above about 30%
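Agonist-mode cell screen: cells plated at 1500/well and incubated overnight at 37 °C, then exposed to library compounds for 90 min at 37 °C. Detection reagent was added for 30–60 min at room temperature, and luminescence was read.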
Hits are given with their value; 0 = inactive; ? = inconclusive; - = no result given; ! = a repeat was not active. An excerpt weighted towards active compounds, which were near 6.1% of everything screened.

SMILES	D1 antag	DRD3 antagonist	D1 potentiator	D1 agonist	DRD3 agonist
Cc1ccccc1OCC(=O)N/N=C/c1ccc(N(C)C)cc1	0	0	0	0	0
O=C(Nc1c(-c2ccccc2)[nH][nH]c1=O)c1ccc2ccccc2c1	-	0	-	-	0
CCCNC(=O)c1ccc(N2CCC3(CC2)CC(c2ccccc2)=NO3)c([N+](=O)[O-])c1	0	0	0	0	0
O=C1CC(N2CCN(c3cccc(C(F)(F)F)c3)CC2)C(=O)N1c1ccccc1 (centres undefined)	0	0	0	53.4	0
O=C(NCc1ccc(F)cc1)c1cnc(N2CCOCC2)c2ccccc12	0	-	0	0	0
Cn1nnnc1Sc1ncnc2scc(-c3ccc(C(=O)OC(C)(C)C)cc3)c12	0	-	0	0	-
Cc1cc(C)c(C(=O)CN2C(=O)NC3(CCCCC3)C2=O)cc1C	0	0	0	0	35.4
COc1ccc(CCN(C)C2CCCN(S(=O)(=O)c3ccccc3F)C2)cc1OC (centres undefined)	-32	0	0	0	0
c1csc(C2Nc3cccc4cccc(c34)N2)c1	0	-69.7	0	0	0
COC(=O)Cc1ccc(OC2(C)CCN(Cc3ccccc3)C2)cc1 (centres undefined)	-	-89	-	-	0
O=C(CCNS(=O)(=O)c1ccccc1)OCC(=O)c1ccc(F)cc1	-40	0	0	0	0
C=CCn1c(CCC(=O)O)ccc1-c1ccccc1	-56.0	0	0	0	0
Cc1ccccc1Nc1nc(C#N)nc(NC2CCCC2)n1	0	-	0	0	-
COc1ccc(Cl)cc1NC(=O)Cn1c(=O)n(CCC(=O)NCc2ccc3c(c2)OCO3)c(=O)c2ccccc21	0	-	0	0	0
CC(NC(=O)/C(C#N)=C/c1ccc(C(=O)O)cc1)c1ccccc1 (centres undefined)	0	0	0	0	0
COc1cccc(Cn2c(CNC(=O)Cc3cccc(C)c3)nc3cccnc32)c1	0	-	0	0	0
CN(Cc1ccccc1)Cc1c(O)ccc2c(=O)c(-c3ccccc3)c(C(F)(F)F)oc12	0	-	0	0	0
O=C1CC(N2CCN(c3cccc(C(F)(F)F)c3)CC2)C(=O)N1c1ccccc1F (centres undefined)	0	0	0	0	0
Cc1c(Cl)ccc2c1NC(=O)[C@]21N[C@@H](Cc2ccccc2)[C@H]2C(=O)N(c3ccc(F)cc3)C(=O)[C@H]21	0	0	0	34	0
Cc1ccccc1-c1cc(=O)c2c(O)cccc2o1	0	0	0	0	0
CC(OC(=O)c1cc(S(=O)(=O)N2CCOCC2)ccc1F)C(=O)NCc1ccc2c(c1)OCO2 (centres undefined)	0	0	0	0	0
COc1ccc(/C=N/NC(=O)CC(=O)NC2CCCCC2)cc1	0	0	0	0	0
COc1ccccc1N1CCN(C2CCN(C(=O)c3cccs3)CC2)CC1	0	-63	0	0	0
Cc1ccc(S(=O)(=O)O/N=C2\CCCc3ccccc32)cc1	0	0	0	0	0
Cc1ccc(S(=O)(=O)NCC(c2ccc(N(C)C)cc2)N2CCCC2)cc1 (centres undefined)	0	-	0	0	0
SMILES	D1 antag	DRD3 antagonist	D1 potentiator	D1 agonist	DRD3 agonist
COCCCn1c(SCC(=O)Nc2ccc(F)cc2)nc2c(sc3ccccc32)c1=O	0	-	0	0	0
O=C(C1CCN(Cc2ccc(F)cc2)CC1)N1CCN(C/C=C/c2ccccc2)CC1	0	-77	0	0	0
Cc1ccc(OCCn2c(C)c(/C=N/n3cnnc3)c3ccccc32)cc1	-34	0	0	0	0
O=C1CC(c2ccccc2)CC(O)=C1C=NCc1ccccc1Cl (centres undefined)	0	-92.3	0	0	0
Cc1ccc(Cl)cc1N1CCN(C(=O)c2c(C)oc3ncnc(N4CCCCC4)c23)CC1	0	-	0	0	0
O=C(Nc1cccc(F)c1)N1CCC(n2c(=O)[nH]c3ccccc32)CC1	0	0	0	0	0
O=C1CC(SC2=NCCS2)C(=O)N1c1ccc(Br)cc1 (centres undefined)	0	0	0	44	0
O=C(CN(c1cccc(C(F)(F)F)c1)S(=O)(=O)c1ccc(Cl)c([N+](=O)[O-])c1)NCc1ccccc1	-30.8	0	0	0	0
O=[N+]([O-])c1cccnc1N1CCN(Cc2ccc3c(c2)OCO3)CC1	-37	0	0	0	0
COc1cc(/C=N/NC(=O)c2cc(-c3cccc(Br)c3)nc3ccccc23)cc(OC)c1O	-	0	-	-	31.7
CCc1ccc(OCCCCN(C)Cc2ccccc2)cc1	0	-71.3	0	0	0
CCCN(CCC)C(=O)Cn1c(=O)n(-c2cccc(C)c2)c(=O)c2c1c1cc(OC)ccc1n2C	0	-	0	0	0
Cc1ccc(N2CCN(C(=O)c3cnc(N4CCCCC4)c4ccccc34)CC2)c(C)c1	0	-	0	0	0
O=[N+]([O-])c1cc(/C=N/Nc2nc3ccccc3[nH]2)c(O)cc1O	0	-65.4	0	0	0
CCOc1ccc(NC(=O)Cc2c(O)c3ccccc3[nH]c2=O)cc1	0	-63.1	0	0	0
O=[N+]([O-])c1cc(Cl)c2cccnc2c1O	0	0	0	30.1	0
COc1ccc(C(=O)NCCN2CCC(n3c(=O)[nH]c4ccccc43)CC2)cc1F	-	-91	-	-	0
O=c1c2oc3ccccc3c2n(Cc2ccc(Cl)cc2)c(=O)n1Cc1ccco1	0	-	0	0	0
COc1ccc(CCCc2nnc(SCC(=O)Nc3cccc(C)c3)o2)cc1	-43!	0	0	46!	0
Cc1ccccc1-n1nnnc1SCC(C)C	0	0	0	0	0
Cc1ccc(/C=N/NC(=O)Cc2ccc(O)cc2)s1	-33	0	0	0	0
COc1cc(/C=C/C(=O)N2CCCc3ccccc32)cc(OC)c1OC	-32.6	0	0	0	0
COC(=O)c1ccccc1S(=O)(=O)N1CCC(C(=O)OCc2ccc([N+](=O)[O-])cc2)CC1	-40.1	0	0	0	0
COc1ccc(CO[C@@H]2O[C@H](CO)[C@@H](O)[C@H](O)[C@H]2NC(C)=O)cc1OC	0	-52	0	0	0
CCOC(=O)c1[nH]c(CN2CCN(c3ccc(OC)cc3)CC2)c(C(=O)OCC)c1C	0	0	-	64	0
SMILES	D1 antag	DRD3 antagonist	D1 potentiator	D1 agonist	DRD3 agonist
O=C(NCc1ccco1)c1ccc2c(c1)N(Cc1ccccc1)CCS2	0	0	0	0	0
COc1ccc(NC(=O)Cn2cc(C(=O)c3ccco3)c3ccccc32)cc1	-87	0	0	0	0
COc1ccc(N2CCN(CC(O)COCc3ccccc3)CC2)cc1 (centres undefined)	0	0	0	0	0
CCOC(=O)c1c(C(=O)OCC)c(C)n(N2C(=O)CSC2=S)c1C	0	-62	0	0	0
O=C(Nc1ccc(F)cc1)c1cccc(N2C(=O)C3C4C=CC(C5CC45)C3C2=O)c1 (centres undefined)	-38.3	0	0	0	0
c1ccc(CNCc2nnc(-c3cc4ccccc4[nH]3)s2)cc1	0	-	0	0	-
CC1CCCN(CCCNC(=O)c2cc(Sc3ccc(F)cc3)nc3ccccc23)C1 (centres undefined)	0	-	0	0	0
COc1cc(/C=N/N=C2/C(=O)Nc3ccccc32)cc(OC)c1O	0	-83.7	0	0	0
O=C(c1ccc2c(c1)OCO2)C1CCCN(Cc2ccc3cccc(F)c3n2)C1 (centres undefined)	0	0	0	0	0
